A selection: hits, their analogues and other compounds. The true share with any hit is near 2.8%.
IP6K1 inhibitor: inhibitors of human IP6K1; activity change, % (series mostly up to about 58 µM); Q92551; 0.81% of 140,000 active; IP6K1 kinase, ADP-Glo luminescence, 2 h; active compounds read low; in the data active means activity change below about -25%
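ADP-Glo luminescence measures ADP made by human IP6K1 during a 2 h RT reaction with ATP/IP6 (mix at 1.3 mM/130 uM); top library doses 57.5 and 19.1 uM final.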
KDM5B inh: blocks human KDM5B histone demethylase activity | KDM5B demethylase, FDH-coupled NADH fluorescence (FDH is formaldehyde dehydrogenase) | 2.6% of 220,000 active | Potency, µM (highest dose often 57.7 µM), most hits filed as inhibitors | Q9UGL1; active means well fitted inhibition curve with a large enough effect; inconclusive means small, poorly fitted or top-dose-only effect; inactive means no such curve, though single readings can be large or run the other way; further: nearly all actives have a fitted effect of over 70% in size
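Coupled FDH/NAD⁺ fluorescence readout. KDM5BΔAP 200 nM final; compound titration, 10 min RT preincubation; substrate mix 12.5 µM H3K4me3, 25 µM 2-OG, 50 µM Fe(II), 100 µM ascorbate, 0.25 mM NAD⁺, 0.25 U/mL FDH; ΔRFU over 30 min.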
Each line names hits and unclear results; the compound was inactive in the other large screens; ! = not confirmed by another sample.

CCn1cnnc1CC1CCN(C(=O)c2ccccc2)CC1	none
O=C(Cn1ccn2nc3c(c2c1=O)CCCCC3)Nc1cc(F)ccc1F	KDM5B inh 28µM
COCCNC(=O)c1cc(-c2cccc(F)c2)nc2c1cnn2C	none (no result: KDM5B inh)
CCCCOc1ccccc1C1CC(=O)Nc2cc(OC)c(OC)cc21 (centres undefined)	none
c1ccc2sc([C@H]3CCN(C4CCC4)C3)nc2c1	KDM5B inh inconclusive
O=C1OCC2(CCN(Cc3ccn[nH]3)C2)N1CCN1CCOCC1 (centres undefined)	none (no result: KDM5B inh)
CC(C)CNC(=O)c1nc2cccnc2n(CCc2ccccc2)c1=O	none (no result: KDM5B inh)
CN(Cc1nc(-c2cccc(Cl)c2)no1)C1CCOCC1	none (no result: IP6K1 inhibitor)
COc1ccc(C2Cn3nnc(C(=O)NC4CCCCCCC4)c3CO2)cc1 (centres undefined)	none
O=C(c1cc(-c2ccccc2)n[nH]1)N1CCc2c(nc3cc[nH]n3c2=O)C1	KDM5B inh 22µM
CC(C)c1nc2c(c(-c3ccc(Cl)cc3)n1)CCN(Cc1ccc(N(C)C)cc1)CC2	KDM5B inh inconclusive
Cc1nn2c(c1-c1ccccc1[S+](C)(=O)[O-])N(Cc1ccccc1)CCC2	none
COc1ccccc1-c1noc(-c2nnn3c2COC(c2ccc(F)cc2)C3)n1 (centres undefined)	KDM5B inh inconclusive
Cc1ccc2c(=O)cc(C(=O)N(Cc3ccccc3)Cc3ccco3)oc2c1C	none (no result: IP6K1 inhibitor)
CC(C)(C)c1ccc(C(=O)Nc2nc3c(s2)C[C@@H]2[C@](C)(CO)[C@H](O)CC[C@@]2(C)[C@@H]3CC(=O)NC2CC2)cc1	KDM5B inh inconclusive
CCCC(=O)Nc1ccc(CNCc2ccc(Br)cc2)cc1	none (no result: IP6K1 inhibitor)
COCCCNC(=O)Cc1csc2nc(C)c(-c3cc(C)n(-c4ccccc4F)n3)c(=O)n12	KDM5B inh 28.2µM
Cc1ccc(C(=O)N2CCc3onc(-c4cccc5ccccc45)c3C2)cc1	KDM5B inh inconclusive
COc1ccc(/C=C/c2ccc3c(c2)C(=O)N2CC[C@H](N)[C@H]2C(=O)N3)cc1	KDM5B inh 35.5µM
O=C([C@@H]1CCCN1c1nccc(Nc2ccccc2Cl)n1)N1CCC(c2ccccc2)CC1	none (no result: KDM5B inh)
O=C(NCCc1cccc(Cl)c1)Nc1ccc(Cl)cc1F	none (no result: IP6K1 inhibitor)
O=C(NCCCc1ccccc1)c1ccc2oc(-c3ccncc3)nc2c1	none (no result: KDM5B inh)
O=C(c1cc2ccccc2[nH]1)N1CCCC(n2cc(-c3nc(-c4ccccc4)no3)nn2)C1 (centres undefined)	KDM5B inh 17.8µM
Cc1ccc(C)c(NC(=O)c2cc3n(n2)CC(c2ccc(Cl)cc2)OC3)c1 (centres undefined)	KDM5B inh 28.2µM
O=C(NC1CCCCCC1)C1CCN(C(=O)c2ccc(-c3cccs3)cc2)CC1	none (no result: KDM5B inh)
O=C(NCc1ccc(F)cc1)c1nn(CCOc2ccccc2)c2c1CNCC2	none (no result: KDM5B inh)
O=C1CC2(CCN(C(=O)C3CCN(C(=O)Cc4cccc(Cl)c4)CC3)CC2)Oc2ccccc2N1	none (no result: KDM5B inh)
Cn1ncc2c(C(=O)NCc3cccc(Cl)c3)cc(-c3ccccc3F)nc21	none (no result: KDM5B inh)
Cc1ccc(N(CC(=O)N2CCN(C(c3ccccc3)c3ccccc3)CC2)S(C)(=O)=O)cc1	none (no result: IP6K1 inhibitor)
CCOc1ccc(CC(=O)N2CCC(Cc3nc(-c4ccc(OC)cc4)no3)CC2)cc1	none
O=C(NCc1nnc2ccc(-c3ccccc3)nn12)c1cc(Cl)ccc1F	KDM5B inh 25.1µM
COc1ccccc1-c1cnc2n[nH]c(-c3sccc3C)c2n1	KDM5B inh inconclusive
Cc1nn2c(c1-c1cccnc1N1CCOCC1)N(CCCc1ccccc1)CCC2	none
Cn1ncc2c(C(=O)NCCCc3ccccc3)cc(-c3ccccc3F)nc21	none (no result: KDM5B inh)
CC(=O)N1CCN(C(=O)c2ccc3c(c2)NC(C)(CNc2ccccc2)CO3)CC1 (centres undefined)	KDM5B inh inconclusive
CC(C)(C)CC(C)(C)c1ccc(O)c(Sc2cc(C(C)(C)CC(C)(C)C)ccc2O)c1	none (no result: IP6K1 inhibitor)
COc1cc(-c2onc(C)c2C(=O)N(C)Cc2ccccc2)cc(OC)c1OC	KDM5B inh inconclusive
O=C(N[C@H](C1CCNCC1)C1CC(O)C1)c1ccccc1C(F)(F)F (some centres undefined)	none
O=C(c1cccc2[nH]ccc12)N1CCC(n2cc(-c3nc(-c4ccccc4)no3)nn2)C1 (centres undefined)	KDM5B inh 25.1µM
Cc1nn(-c2ccccc2)c(C)c1CN1CCC2(Cc3ccccc3CNC2=O)C1 (centres undefined)	none
O=C(c1nc2sccn2c1-c1ccncc1)N1CCOCC1	none (no result: KDM5B inh)
Cn1nccc1CN1CCCC2(COc3ccccc3C(=O)N2)C1 (centres undefined)	KDM5B inh 40µM
COc1ccc(F)cc1-c1ccc(CN2CCC(NC(=O)c3ccc(C)cc3)C2)cc1 (centres undefined)	none (no result: KDM5B inh)
CC(C)n1cc2cc(C(=O)NCc3cccnc3)sc2c1	KDM5B inh 25.1µM
COc1cc(-c2onc(C)c2C(=O)NCCCOC(C)C)cc(OC)c1OC	KDM5B inh 31.6µM
Cc1ccc(-c2cc(C(=O)N3CCN(c4ncccn4)CC3)c3cnn(C)c3n2)cc1	none (no result: KDM5B inh)
Oc1cccc(Nc2nc(-c3ccc(F)cc3F)cs2)c1	none (no result: IP6K1 inhibitor)
CC1CCCN1C(=O)c1cc(-c2cnn(C(C)C)c2)nc2cc(F)ccc12 (centres undefined)	KDM5B inh 28µM
COCCN(C)C[C@@H]1CN(c2cc(C)c3ccc(SC)cc3n2)C[C@@H]1CO	KDM5B inh 28.2µM
OC(CNc1nccc(-c2cccnc2)n1)COc1ccc(Cl)cc1 (centres undefined)	KDM5B inh inconclusive
COc1ccc(CCc2nc3nccc(-c4cccc(OC)c4)n3n2)cc1	KDM5B inh 17.8µM
O=C(NC1CCN(c2nc3ncccc3o2)CC1)C1CCCC1	KDM5B inh 35.5µM
COc1ccc(-c2cc(C(=O)Nc3cccc(F)c3)c3cnn(C)c3n2)cc1	none (no result: KDM5B inh)
O=C(Nc1ccccc1)NC1CCN(c2nc3ncccc3o2)CC1	KDM5B inh 25.1µM!
O=C(N[C@H]1CCN2C(=O)c3cc(-c4ccsc4)ccc3NC(=O)[C@@H]2C1)c1cccs1	KDM5B inh 22.4µM
COc1ccccc1-c1cc(C(=O)NCc2cccnc2)nn2cccc12	none
COc1ccc(-c2cc3nc4c(c(=O)n3[nH]2)CN(C(=O)Cc2ccc(NC(C)=O)cc2)CC4)cc1	KDM5B inh 14.1µM
O=C(NC1CCOC2(CCOCC2)C1)c1cnc2c(O)cccn2c1=O (centres undefined)	KDM5B inh 32µM
CCN1C[C@H]2COc3ccccc3[C@H]2N(C(=O)COC)CCC1=O	none (no result: KDM5B inh)
CCCCCNC(=O)Cc1csc2nc(C)c(-c3cc(C)n(-c4ccc(F)cc4)n3)c(=O)n12	KDM5B inh inconclusive
CC(C)NC(=O)NC1CCN(Cc2cccc(-c3cccs3)c2)CC1	none (no result: KDM5B inh)
CN(C)C[C@@H]1CN(c2ncccn2)C[C@H]1NC(=O)c1ccc2cc[nH]c2c1	KDM5B inh 25µM
Cc1cccc(C(=O)NC2CCN(c3cc(-c4cccs4)[nH]n3)C2)c1 (centres undefined)	KDM5B inh 11µM
C=CCOc1c(OC)ccc2c1CN(CC1CC1)C(=O)CCN2CC(O)COc1ccc(OC)cc1 (centres undefined)	none (no result: KDM5B inh)
O=C(CCc1cc(Cl)no1)N1CCc2c(nc3cc(-c4ccccc4)[nH]n3c2=O)C1	KDM5B inh inconclusive
O=C1c2cccnc2OC(COc2ccccc2)CN1c1ccccc1 (centres undefined)	none (no result: KDM5B inh)
O=C(CN1CCOCC1)NCc1ccc(F)cc1	none (no result: IP6K1 inhibitor)
O=C(c1ccc2nc(-c3ccccn3)oc2c1)N1CCCCC1	none (no result: KDM5B inh)

Bioassay records as filed in PubChem BioAssay.
